# From PubChem BioAssay (EPA / NIEHS)
# Calls of active or inactive are those of the source. How the source made its calls: active means hit-call score of the fitted dose curve at least 0.9, where 1 is the maximum; inactive means score below 0.9.
# Key:
# Settings in all cases: mRNA level, 48 h; actives raise or lower the signal
# [1] = read-out: Ezrin (EZR), EZR (gene 7430); assay: LTEA_HepaRG_EZR: Life Technologies and Expression Analysis (LTEA) Assay for Ezrin (EZR) using HepaRG (AID 2283491)
# Procedure, shortened: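 Gain or loss of EZR mRNA is scored relative to 0.5% DMSO in human HepaRG cultures treated 48 h with test chemicals in duplicate, eight half-log concentrations from 100 uM.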
# [2] = read-out: Cytochrome P450 3A7 (Homo sapiens) (UniProt P24462); assay: LTEA_HepaRG_CYP3A7: Life Technologies and Expression Analysis (LTEA) Assay for CYP3A7 using HepaRG (AID 2283492)
# Procedure, shortened: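 Differentiated HepaRG cells in serum-free induction medium exposed 48 h in duplicate to 8-point half-log series from 100 uM top in 0.5% DMSO. CYP3A7 mRNA by qRT-PCR, normalized to ACTB/GAPDH/POLR2A, bidirectional fit versus DMSO.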
# CYP3A5 (gene 1577) = assay: LTEA_HepaRG_CYP3A5: Life Technologies and Expression Analysis (LTEA) Assay for CYP3A5 using HepaRG (AID 2283493)
# Procedure, shortened: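 Human HepaRG hepatic cells receive 48 h chemical treatment at eight concentrations (half-log steps from 100 uM) in 0.5% DMSO. Expression of CYP3A5 is quantified by Fluidigm qRT-PCR and normalized to three reference genes.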
# [3] = read-out: Fatty Acid-Binding Protein 1 (FABP1), FABP1 (gene 2168); assay: LTEA_HepaRG_FABP1: Life Technologies and Expression Analysis (LTEA) Assay for Fatty Acid-Binding Protein 1 (FABP1) using HepaRG (AID 2283494)
# Procedure, shortened: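 FABP1 expression by TaqMan qRT-PCR, normalised to three housekeeping genes, in HepaRG cells after 48 h chemical treatment. Eight-point half-log series topping at 100 uM in 0.5% DMSO, duplicates; gain or loss fitted relative to vehicle.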
# [4] = read-out: Cytochrome P450 4A22 (Homo sapiens) (UniProt Q5TCH4); assay: LTEA_HepaRG_CYP4A22: Life Technologies and Expression Analysis (LTEA) Assay for Cytochrome P450 4A22 (CYP4A22) using HepaRG (AID 2283495)
# Procedure, shortened: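 Differentiated HepaRG cells in serum-free induction medium exposed 48 h in duplicate to eight half-log concentrations up to 100 uM in 0.5% DMSO. CYP4A22 mRNA quantified by TaqMan qRT-PCR, normalized to ACTB, GAPDH and POLR2A; bidirectional fit versus DMSO.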
# [5] = read-out: Cytochrome P450 7A1 (Homo sapiens) (UniProt P22680); assay: LTEA_HepaRG_CYP7A1: Life Technologies and Expression Analysis (LTEA) Assay for Cytochrome P450 7A1 (CYP7A1) using HepaRG (AID 2283496)
# Procedure, shortened: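 HepaRG, 48 h exposure, 8-pt half-log series from 100 uM, 0.5% DMSO vehicle, duplicates. Readout: TaqMan qRT-PCR mRNA vs three housekeeping genes; bidirectional curve fit against DMSO baseline.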
# [6] = read-out: Glutathione S-Transferase (GSTA2), GSTA2 (gene 2939); assay: LTEA_HepaRG_GSTA2: Life Technologies and Expression Analysis (LTEA) Assay for Glutathione S-Transferase (GSTA2) using HepaRG (AID 2283497)
# Procedure, shortened: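 GSTA2 transcript levels came from Fluidigm TaqMan qRT-PCR normalized to three housekeeping genes, fitted in both directions against DMSO. HepaRG cultures received chemicals for 48 h in serum-free induction medium (0.5% DMSO), 8 half-log concentrations up to 100 uM, duplicate.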
# [7] = read-out: Glutamate-cysteine ligase catalytic (GCLC), GCLC (gene 2729); assay: LTEA_HepaRG_GCLC: Life Technologies and Expression Analysis (LTEA) Assay for Glutamate-cysteine ligase catalytic (GCLC) using HepaRG (AID 2283498)
# Procedure, shortened: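 Expression by TaqMan qRT-PCR, normalized to three housekeeping genes (ACTB, GAPDH, POLR2A), with up- or down-regulation fitted against DMSO. HepaRG cells dosed in duplicate for 48 h with 8 half-log concentrations up to 100 uM, vehicle 0.5% DMSO.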
# [8] = read-out: Glutamate-cysteine ligase regulatory (GCLM), GCLM (gene 2730); assay: LTEA_HepaRG_GCLM: Life Technologies and Expression Analysis (LTEA) Assay for Glutamate-cysteine ligase regulatory (GCLM) using HepaRG (AID 2283500)
# Procedure, shortened: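 Endpoint is GCLM transcript level by qRT-PCR, normalized to three housekeeping genes, after 48 h chemical exposure of human HepaRG cells (0.5% DMSO vehicle, top 100 uM, half-log dilutions). Fitting was bidirectional relative to DMSO.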
# [9] = read-out: Glutathione S-transferase M3 (GSTM3), GSTM3 (gene 2947); assay: LTEA_HepaRG_GSTM3: Life Technologies and Expression Analysis (LTEA) Assay for Glutathione S-transferase M3 (GSTM3) using HepaRG (AID 2283501)
# Procedure, shortened: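 Differentiated human HepaRG cells were exposed in duplicate for 48 h in serum-free induction medium, 8 points from 100 uM top in half-log steps, 0.5% DMSO. GSTM3 mRNA was measured by TaqMan qRT-PCR, normalized to ACTB, GAPDH and POLR2A; bidirectional fit versus DMSO.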
# [10] = read-out: Hypoxia-inducible factor 1-alpha (Homo sapiens) (UniProt Q16665); assay: LTEA_HepaRG_HIF1A: Life Technologies and Expression Analysis (LTEA) Assay for Hypoxia-inducible factor 1 (HIF1A) Trancription factor using HepaRG (AID 2283503)
# Procedure, shortened: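 HIF1A transcript level read by qRT-PCR (ACTB, GAPDH, POLR2A normalization) after 48 h chemical exposure of HepaRG cultures. Eight half-log concentrations, top 100 uM, 0.5% DMSO vehicle, duplicates; bidirectional curve fit against DMSO baseline.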
# [11] = read-out: 3-Hydroxy-3-Methylglutaryl-CoA Synthase 2 (HMGCS2), HMGCS2 (gene 3158); assay: LTEA_HepaRG_HMGCS2: Life Technologies and Expression Analysis (LTEA) Assay for 3-Hydroxy-3-Methylglutaryl-CoA Synthase 2 (HMGCS2) using HepaRG (AID 2283504)
# Procedure, shortened: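 Human HepaRG cells in serum-free induction medium were exposed in duplicate for 48 h to 8-point half-log series from 100 uM top in 0.5% DMSO. HMGCS2 mRNA measured by TaqMan qRT-PCR, normalised to ACTB, GAPDH, POLR2A; bidirectional fit versus DMSO.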
# HGF (gene 3082) = assay: LTEA_HepaRG_HGF: Life Technologies and Expression Analysis (LTEA) Assay for Hepatocyte Growth Facto (HGF) using HepaRG (AID 2283505)
# Procedure, shortened: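 Differentiated HepaRG cells in serum-free induction medium exposed 48 h in duplicate, 8 half-log concentrations from 100 uM in 0.5% DMSO. HGF mRNA by qRT-PCR, normalised to ACTB, GAPDH, POLR2A; bidirectional fitting.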
# [12] = read-out: Insulin Like Growth Factor 1 (IGF1), IGF1 (gene 3479); assay: LTEA_HepaRG_IGF1: Life Technologies and Expression Analysis (LTEA) Assay for Insulin Like Growth Factor 1 (IGF1) using HepaRG (AID 2283506)
# Procedure, shortened: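 Cells are thawed, plated and cultured 48 h, then exposed in duplicate to chemical (highest 100 uM, half-log steps, 0.5% DMSO) for another 48 h. Total RNA is analysed by Fluidigm qRT-PCR for IGF1 expression relative to vehicle.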
# [13] = read-out: Intercellular Adhesion Molecule 1 (ICAM1), ICAM1 (gene 3383); assay: LTEA_HepaRG_ICAM1: Life Technologies and Expression Analysis (LTEA) Assay for Intercellular Adhesion Molecule 1 (ICAM1) using HepaRG (AID 2283507)
# Procedure, shortened: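 Differentiated human HepaRG cells in serum-free induction medium exposed 48 h in duplicate to 8 half-log concentrations (top 100 uM, 0.5% DMSO). ICAM1 mRNA quantified by TaqMan qRT-PCR, normalized to ACTB, GAPDH and POLR2A; bidirectional fitting versus DMSO.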
# [14] = read-out: Insulin-like growth factor-binding protein 1 (IGFBP1), IGFBP1 (gene 3484); assay: LTEA_HepaRG_IGFBP1: Life Technologies and Expression Analysis (LTEA) Assay for Insulin-like growth factor-binding protein 1 (IGFBP1) using HepaRG (AID 2283508)
# Procedure, shortened: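 HepaRG cells, plated 48 h then switched to serum-free induction medium, exposed in duplicate for 48 h to 8-point half-log series from 100 uM in 0.5% DMSO. mRNA measured by qRT-PCR, normalized to ACTB/GAPDH/POLR2A; bidirectional fit versus DMSO.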
# [15] = read-out: Interleukin 6 (IL6), IL6 (gene 3569); assay: LTEA_HepaRG_IL6: Life Technologies and Expression Analysis (LTEA) Assay for Interleukin 6 (IL6) using HepaRG (AID 2283509)
# Procedure, shortened: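 Transcript levels, normalized to three housekeeping genes, were quantified by qRT-PCR after 48 h chemical treatment of HepaRG cells. Eight-point half-log series from 100 uM in 0.5% DMSO, duplicates. Fitted both directions against DMSO baseline.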
# [16] = read-out: Interleukin 6 Receptor (IL6R), IL6R (gene 3570); assay: LTEA_HepaRG_IL6R: Life Technologies and Expression Analysis (LTEA) Assay for Interleukin 6 Receptor (IL6R) using HepaRG (AID 2283510)
# Procedure, shortened: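 Cells were thawed, plated and cultured 48 h, then medium was changed to serum-free induction medium. Chemicals were added in duplicate (100 uM top, half-log steps, 0.5% DMSO) for 48 h. Lysates were analyzed by qRT-PCR for IL6R expression.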
# [17] = read-out: growth arrest and DNA damage 45 (GADD45G), GADD45G (gene 10912); assay: LTEA_HepaRG_GADD45G: Life Technologies and Expression Analysis (LTEA) Assay for growth arrest and DNA damage 45 (GADD45G) using HepaRG (AID 2283499)
# Procedure, shortened: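 Differentiated human HepaRG cells, 48 h post-plating, exposed 48 h in serum-free induction medium to 8 half-log concentrations (top 100 uM, 0.5% DMSO) in duplicate. GADD45G mRNA measured by Fluidigm TaqMan qRT-PCR, normalized to ACTB, GAPDH, POLR2A; bidirectional fit versus DMSO.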
# [18] = read-out: Heat shock 70 kDa protein 1 (HSPA1A), gene 3303; assay: LTEA_HepaRG_HSPA1A: Life Technologies and Expression Analysis (LTEA) Assay for Heat shock 70 kDa protein 1 (HSPA1A) using HepaRG (AID 2283502)
# Procedure, shortened: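 Cells were plated and cultured for 48 h, then switched to serum-free induction medium. Chemicals were added at eight half-log concentrations up to 100 uM for 48 h. RNA was then isolated and HSPA1A measured by qRT-PCR with bidirectional curve fitting against DMSO.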
# Sequence of Hypoxia-inducible factor 1-alpha (Homo sapiens) (Q16665 whole entry, looked up): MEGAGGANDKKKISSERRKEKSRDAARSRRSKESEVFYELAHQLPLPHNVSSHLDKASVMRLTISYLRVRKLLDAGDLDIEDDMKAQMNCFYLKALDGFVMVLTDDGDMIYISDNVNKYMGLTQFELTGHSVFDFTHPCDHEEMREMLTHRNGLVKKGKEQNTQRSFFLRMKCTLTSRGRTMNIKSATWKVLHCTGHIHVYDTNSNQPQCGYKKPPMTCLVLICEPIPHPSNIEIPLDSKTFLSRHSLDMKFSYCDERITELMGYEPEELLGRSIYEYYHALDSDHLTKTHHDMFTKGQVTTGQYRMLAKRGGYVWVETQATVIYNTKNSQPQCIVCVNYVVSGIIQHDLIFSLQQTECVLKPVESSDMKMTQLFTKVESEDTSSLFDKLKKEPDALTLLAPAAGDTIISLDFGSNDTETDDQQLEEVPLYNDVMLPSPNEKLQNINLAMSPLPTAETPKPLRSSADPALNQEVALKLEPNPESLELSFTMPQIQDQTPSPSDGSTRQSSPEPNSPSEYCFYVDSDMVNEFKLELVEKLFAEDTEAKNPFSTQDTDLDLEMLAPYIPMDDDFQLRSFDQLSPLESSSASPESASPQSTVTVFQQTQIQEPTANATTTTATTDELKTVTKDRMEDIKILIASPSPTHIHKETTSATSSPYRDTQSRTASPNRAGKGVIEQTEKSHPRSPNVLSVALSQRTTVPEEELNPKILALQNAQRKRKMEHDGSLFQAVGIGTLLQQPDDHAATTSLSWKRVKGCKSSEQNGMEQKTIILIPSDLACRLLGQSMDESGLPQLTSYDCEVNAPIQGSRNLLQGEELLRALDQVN
# Sequence of Cytochrome P450 3A7 (Homo sapiens) (P24462 whole entry, looked up): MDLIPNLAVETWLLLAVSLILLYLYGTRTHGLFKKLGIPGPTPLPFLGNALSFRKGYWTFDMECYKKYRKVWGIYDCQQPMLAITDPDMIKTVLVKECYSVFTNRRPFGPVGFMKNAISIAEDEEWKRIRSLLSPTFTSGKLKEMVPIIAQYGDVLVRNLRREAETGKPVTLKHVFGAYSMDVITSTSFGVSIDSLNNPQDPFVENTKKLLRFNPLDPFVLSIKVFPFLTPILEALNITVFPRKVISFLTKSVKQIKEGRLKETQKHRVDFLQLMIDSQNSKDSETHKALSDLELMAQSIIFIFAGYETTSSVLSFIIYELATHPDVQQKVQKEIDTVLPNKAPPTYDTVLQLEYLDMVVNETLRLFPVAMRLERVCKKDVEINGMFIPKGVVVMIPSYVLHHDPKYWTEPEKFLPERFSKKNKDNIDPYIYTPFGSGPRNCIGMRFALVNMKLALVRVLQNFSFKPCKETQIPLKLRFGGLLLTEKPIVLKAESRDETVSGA
compound,measurement,setting,value
CCCN(CC)CC1COC2(CCC(C(C)(C)C)CC2)O1 (stereo unspecified),outcome,[1],inactive
same,outcome,[2],inactive
same,outcome,CYP3A5 (gene 1577),inactive
same,outcome,[3],inactive
same,outcome,[4],inactive
same,outcome,[5],inactive
same,outcome,[6],inactive
same,outcome,[7],inactive
same,outcome,[8],inactive
same,outcome,[9],inactive
same,outcome,[10],inactive
same,outcome,[11],inactive
same,outcome,HGF (gene 3082),inactive
same,outcome,[12],inactive
same,outcome,[13],inactive
same,outcome,[14],inactive
same,outcome,[15],inactive
same,outcome,[16],inactive
CC(C)=CC1C(C(=O)OCc2coc(Cc3ccccc3)c2)C1(C)C (stereo unspecified),outcome,[1],inactive
same,outcome,CYP3A5 (gene 1577),inactive
same,outcome,[3],inactive
same,outcome,[4],inactive
same,outcome,[5],inactive
same,outcome,[6],inactive
same,outcome,[7],inactive
same,outcome,[17],inactive
same,outcome,[8],inactive
same,outcome,[9],inactive
same,outcome,[18],inactive
same,outcome,[10],inactive
same,outcome,[11],inactive
same,outcome,HGF (gene 3082),inactive
same,outcome,[12],inactive
same,outcome,[13],inactive
same,outcome,[14],inactive
same,outcome,[16],inactive
CC(C)N1C(=O)c2ccccc2NS1(=O)=O,outcome,[1],inactive
same,outcome,[2],inactive
same,outcome,CYP3A5 (gene 1577),inactive
same,outcome,[3],inactive
same,outcome,[4],inactive
same,outcome,[5],inactive
same,outcome,[6],inactive
same,outcome,[7],inactive
same,outcome,[17],inactive
same,outcome,[8],inactive
same,outcome,[9],inactive
same,outcome,[10],inactive
same,outcome,[11],inactive
same,outcome,[12],inactive
same,outcome,[13],inactive
same,outcome,[14],inactive
same,outcome,[16],inactive
CC1(C)CON(Cc2ccccc2Cl)C1=O,outcome,[1],inactive
same,AC50,[2],1.47 µM (active)
same,outcome,CYP3A5 (gene 1577),inactive
same,outcome,[3],inactive
same,outcome,[4],inactive
same,outcome,[5],inactive
same,outcome,[6],inactive
same,outcome,[7],inactive
same,outcome,[17],inactive
same,outcome,[8],inactive
same,outcome,[9],inactive
same,outcome,[10],inactive
same,outcome,[11],inactive
same,outcome,HGF (gene 3082),inactive
same,AC50,[12],25.6 µM (active)
same,outcome,[13],inactive
same,outcome,[14],inactive
same,outcome,[16],inactive
